# From PubChem BioAssay (NCATS)
# A number with no mark means an inactive call. Records with an inconclusive call do not appear. A call without a number means that no potency is given here. Activity calls are given as the source filed them. Calls come from the whole dose curve; as a rule, active = well fitted curve in the direction sought with a large enough effect; inconclusive = small, poorly fitted or top-dose-only effect, or another doubt; inactive = no such curve, though single readings can be large; an effect the other way counts as inactive or inconclusive. Where a SMILES comes first, the peptide text is derived from it. [ ]: non-standard residue; d: D form. ξ: configuration not given here. ξLac(3-iPr) = CC(C)CC(O)C(=O)O; NMeV = CN[CH](C(=O)O)C(C)C; NMeA = CN[CH](C)C(=O)O; βAla = NCCC(=O)O
# Assays:
# [1] = test system: Zika virus NS2B-NS3 protease (unlinked complex); experiment: Primary screen GU Rhodamine qHTS for Zika virus inhibitors: Unlinked NS2B-NS3 protease assay (AID 1347159); note: nearly all actives have a fitted effect of over 60% in size; note: potency is the fitted concentration of half-maximal effect
# Summary of the method: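 Percent inhibition came from the 15-min rise in Rhodamine110 fluorescence (1.5 microM substrate, ~15% conversion), normalized to no-inhibitor and no-enzyme wells and Hill-fitted. Unlinked protease, 25 nM, pH 8.0 Tris buffer; compounds up to 114 microM, 15-min preincubation.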
# [2] = target: Calcium and integrin-binding protein 1 (Homo sapiens) (UniProt Q99828); experiment: Primary qHTS for Identification of Calcium Integrin Binding Protein 1 (CIB1) Competitor (AID 1508620);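 note: GST tagged CIB1 binding a fluorescein labelled alphaIIb integrin peptide tracer; top concentration of the series differs between compounds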
# Summary of the method: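 CIB1-GST (1 uM final) and compound incubated 15 min at room temperature before adding FITC-alphaIIb peptide tracer (100 nM final). Competition for binding read by fluorescence polarization (ex 480, em 540) after another 15 min at room temperature.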
# [3] = target: Glutathione peroxidase 1 (Homo sapiens) (UniProt P07203); experiment: Primary qHTS Assay for Inhibitors of Recombinant Selenoprotein Glutathione Peroxidase 1 (GPX1) (AID 1845191); note: nearly all actives have a fitted effect of over 65% in size
# Summary of the method: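 NADPH consumption tracked by fluorescence at 340/450 nm between t=0 and t=15 min, room temperature. Final mix: 10 nM GPX1, 100 nM glutathione reductase, 1 mM GSH, 0.5 mM NADPH, 0.5 mM cumene hydroperoxide, 0.01% BSA; 30 min compound–enzyme preincubation.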
# [4] = target: Phospholipid hydroperoxide glutathione peroxidase GPX4 (Homo sapiens) (UniProt P36969); experiment: Primary qHTS Assay for Inhibitors of Recombinant Selenoprotein Glutathione Peroxidase 4 (GPX4) (AID 1845192); note: nearly all actives have a fitted effect of over 65% in size
# Summary of the method: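 NADPH consumption followed by fluorescence at 340/450 nm, t=0 and after 15 min at room temperature. Reaction started with cumene hydroperoxide (0.5 mM final) after 30 min compound–GPX4 preincubation; final 200 nM GPX4, 100 nM GR, 1 mM GSH, 0.5 mM NADPH.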
# [5] = target: Luciferin 4-monooxygenase (Photinus pyralis) (UniProt P08659); experiment: Primary firefly luciferase (FLuc) qHTS assay for identification of artifact compounds. (AID 1845220); conditions: outcome: dose series up to 54.1 µM unless noted; note: nearly all actives have a fitted effect of over 60% in size
# Summary of the method: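 Compounds sat 15 min at room temperature with 10 uM luciferin and 10 uM ATP (pH 7.6 Tris acetate). Firefly luciferase (10 nM final) was then added, and luminescence was read 5 min later. Data normalized to no-enzyme and DMSO controls were Hill-fitted.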
# [6] = test system: Nanoluciferase (engineered Oplophorus gracilirostris luciferase); experiment: Primary Nanoluciferase (NLuc) qHTS assay for identification of artifact compounds. (AID 1845222)
# Summary of the method: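 Luminescence from secreted NLuc (filtered, 1:55-diluted S16 cell medium) read 5 min after Nano-Glo substrate; compounds preincubated 15 min, RT. Hill fits of inhibition normalized to DMSO and no-enzyme.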
# [7] = Primary redox qHTS assay for identification of artifact compounds. (AID 1845223)
# Summary of the method: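 Redox-cycling detection via DTT (250 uM final) oxidation coupled to Amplex Red (25 uM)/HRP (250 mU/mL) in HBSS. 15 min preincubation plus 30 min after DTT, room temperature. Ex/Em 525/598 nm; 4-parameter Hill fit against DMSO and 10 uM DA3003.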
# HaCat = experiment: Cytotoxic Profiling of Annotated Libraries Using Quantitative High-Throughput Screening (AID 1296008); conditions: Five cell lines viability, CellTiter-Glo ATP luminescence, 48-72 h; max response: active compounds read low; note: nearly all actives have a fitted effect of over 60% in size; note: potency is the fitted concentration of half-maximal effect
# Summary of the method: (§1)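 Cytotoxicity was measured as CellTiter-Glo ATP luminescence, read after 10 min at room temperature. Compound treatment of the cells lasted 48 or 72 hr at 37 degrees Celsius in a qHTS format.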
# NIH3T3 = experiment: as above; conditions: Five cell lines viability, CellTiter-Glo ATP luminescence, 48-72 h; max response: active compounds read low
# Summary of the method: as §1
# C33A = experiment: Primary qHTS to identify gynecologic anti-cancer compounds using libraries of approved drugs and bioactive compounds (AID 1345084); conditions: Gynecologic cancer cell panel viability, ATPlite luminescence, 48 h; series mostly up to 57.5 µM; note: nearly all actives have a fitted effect of over 55% in size; note: potency is the fitted concentration of half-maximal effect
# Summary of the method: (§2)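 Cells, 1,000 per well, plated 16 h, then exposed 48 h at 37 C to compounds. Viability by ATPlite luminescence after 15 min at room temperature.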
# CASKI = experiment: as above; conditions: Gynecologic cancer cell panel viability, ATPlite luminescence, 48 h; series mostly up to 57.5 µM
# Summary of the method: as §2
# Es-2 = experiment: as above; conditions: Gynecologic cancer cell panel viability, ATPlite luminescence, 48 h; series mostly up to 57.5 µM
# Summary of the method: as §2
# Hek293T = experiment: as above; conditions: Gynecologic cancer cell panel viability, ATPlite luminescence, 48 h, control line for the selectivity index; series mostly up to 57.5 µM
# Summary of the method: as §2
# JEG-3 = experiment: as above; conditions: Gynecologic cancer cell panel viability, ATPlite luminescence, 48 h; series mostly up to 57.5 µM
# Summary of the method: as §2
# OV90 = experiment: as above; conditions: Gynecologic cancer cell panel viability, ATPlite luminescence, 48 h; series mostly up to 57.5 µM
# Summary of the method: as §2
# PA-1 = experiment: as above; conditions: Gynecologic cancer cell panel viability, ATPlite luminescence, 48 h; series mostly up to 57.5 µM
# Summary of the method: as §2
# Tov-21-G = experiment: as above; conditions: Gynecologic cancer cell panel viability, ATPlite luminescence, 48 h; series mostly up to 57.5 µM
# Summary of the method: as §2
# Tov112D = experiment: as above; conditions: Gynecologic cancer cell panel viability, ATPlite luminescence, 48 h; series mostly up to 57.5 µM
# Summary of the method: as §2
# [8] = test system: Zika virus NS2B-NS3 protease (linked construct); experiment: Primary screen NINDS Rhodamine qHTS for Zika virus inhibitors (AID 1347160); note: nearly all actives have a fitted effect of over 55% in size
# Summary of the method: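 Rhodamine110-peptide cleavage (1.5 µM substrate) by 25 nM linked NS2B-NS3 enzyme at pH 8.0 (Tris, Tween 20), after 15 min RT preincubation with compounds; 15-min fluorescence change normalized to controls and Hill-fitted.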
# [9] = Primary fluorescence-based thiol-reactive (MSTI) qHTS assay for identification of artifact compounds. (AID 1845221);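 note: thiol-reactive compounds lower the probe fluorescence signal; nearly all actives have a fitted effect of over 65% in size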
# Summary of the method: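 MSTI probe at 4 uM final in 2% DMSO/PBS pH 7.4; compounds, 1 h at room temperature in dark. Fluorescence Ex/Em 525/598 nm, normalised to Acetyl-MSTI and MSTI, fitted to 4-parameter Hill.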
# Chain of Phospholipid hydroperoxide glutathione peroxidase GPX4 (Homo sapiens) (P36969 whole entry, looked up): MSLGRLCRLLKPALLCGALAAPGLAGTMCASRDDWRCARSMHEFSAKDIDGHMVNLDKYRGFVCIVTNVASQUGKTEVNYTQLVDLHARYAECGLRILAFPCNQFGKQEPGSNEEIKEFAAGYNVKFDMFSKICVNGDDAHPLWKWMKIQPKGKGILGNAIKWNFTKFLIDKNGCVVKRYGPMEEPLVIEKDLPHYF
# Chain of Glutathione peroxidase 1 (Homo sapiens) (P07203 whole entry, looked up): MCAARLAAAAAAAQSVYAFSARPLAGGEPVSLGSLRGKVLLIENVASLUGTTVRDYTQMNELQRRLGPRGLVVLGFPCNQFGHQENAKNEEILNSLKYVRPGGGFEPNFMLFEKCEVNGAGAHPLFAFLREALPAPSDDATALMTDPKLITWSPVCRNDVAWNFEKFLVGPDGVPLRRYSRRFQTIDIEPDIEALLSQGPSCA
# Chain of Calcium and integrin-binding protein 1 (Homo sapiens) (Q99828 whole entry, looked up): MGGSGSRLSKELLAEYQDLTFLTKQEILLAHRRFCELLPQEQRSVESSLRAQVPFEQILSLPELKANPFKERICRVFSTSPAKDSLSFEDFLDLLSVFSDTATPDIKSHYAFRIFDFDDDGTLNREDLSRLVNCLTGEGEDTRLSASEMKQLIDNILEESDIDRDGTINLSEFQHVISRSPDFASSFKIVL
smiles,measurement,setting,value
CN1C(=O)[C@]23CC4C(C)(C)[C@@]5(C[C@@]41CN2CC[C@@]3(C)O)C(=O)Nc1c5ccc2c1OC=CC(C)(C)O2 (some centres undefined),Potency,[1],7.08 µM (active)
same,Potency,[2],inactive
same,Potency,[3],inactive
same,Potency,[4],inactive
same,outcome,[5],inactive
same,Potency,[6],inactive
same,Potency,[7],inactive
same,max response,HaCat,-7.56%
same,max response,NIH3T3,-0.852%
same,Potency,C33A,inactive
same,Potency,CASKI,inactive
same,Potency,Es-2,inactive
same,Potency,Hek293T,inactive
same,Potency,JEG-3,inactive
same,Potency,OV90,inactive
same,Potency,PA-1,inactive
same,Potency,Tov-21-G,inactive
same,Potency,Tov112D,inactive
C/C=C(\C)C(=O)O[C@H]1CC2C(=C1C)[C@H]1OC(=O)[C@](C)(O)[C@]1(O)[C@H](OC(=O)CCC)C[C@@]2(C)OC(C)=O (some centres undefined),Potency,[1],inactive
same,Potency,[8],inactive
same,Potency,[3],inactive
same,Potency,[4],inactive
same,outcome,[5],inactive [at 25.7 µM]
same,Potency,[9],inactive
same,Potency,[6],inactive
same,Potency,[7],inactive
same,Potency,NIH3T3,4.47 µM (active)
same,Potency,Hek293T,inactive
same,Potency,PA-1,5.01 µM (active)
same,Potency,Tov112D,5.01 µM (active)
CN1CN(c2ccccc2)C2(CCN(CCCC(=O)c3ccc(F)cc3)CC2)C1=O,Potency,[1],inactive
same,Potency,[8],inactive
same,Potency,[3],inactive
same,Potency,[4],inactive
same,outcome,[5],inactive
same,Potency,[9],inactive
same,Potency,[6],inactive
same,Potency,[7],inactive
same,max response,HaCat,2.53%
same,Potency,CASKI,inactive
same,Potency,Es-2,inactive
same,Potency,Hek293T,inactive
same,Potency,JEG-3,inactive
same,Potency,PA-1,inactive
same,Potency,Tov-21-G,inactive
same,Potency,Tov112D,inactive
CCCCn1cc(C(=O)c2cccc3ccccc23)c2ccccc21,Potency,[1],inactive
same,Potency,[8],inactive
same,Potency,[3],inactive
same,Potency,[4],inactive
same,outcome,[5],inactive
same,Potency,[9],inactive
same,Potency,[6],inactive
same,Potency,[7],inactive
same,outcome,HaCat,inactive
same,max response,NIH3T3,3.07%
same,Potency,C33A,inactive
same,Potency,CASKI,inactive
same,Potency,Es-2,inactive
same,Potency,JEG-3,inactive
same,Potency,OV90,inactive
same,Potency,PA-1,inactive
same,Potency,Tov-21-G,inactive
same,Potency,Tov112D,inactive
CC(=O)OC[C@]12C[C@H](OC(C)=O)C(C)=C[C@H]1O[C@@H]1[C@H](O)[C@@H](O)[C@@]2(C)[C@]12CO2,Potency,[1],inactive
same,Potency,[8],inactive
same,Potency,[2],inactive
same,Potency,[4],inactive
same,outcome,[5],inactive
same,Potency,[9],inactive
same,Potency,[6],inactive
same,Potency,[7],inactive
same,Potency,HaCat,1.28 µM (active)
same,Potency,NIH3T3,1.01 µM (active)
same,Potency,CASKI,1.41 µM (active)
same,Potency,Es-2,1.26 µM (active)
same,Potency,Hek293T,0.398 µM (active)
same,Potency,JEG-3,5.62 µM (active)
same,Potency,OV90,3.16 µM (active)
same,Potency,Tov112D,2.24 µM (active)
C/C=C(/C)C(=O)O[C@H]1[C@@H]2[C@H](C)C(=O)O[C@@H]2C[C@@H](C)[C@@H]2C=CC(=O)[C@]21C,Potency,[1],inactive
same,Potency,[2],inactive
same,Potency,[3],inactive
same,Potency,[4],inactive
same,outcome,[5],inactive
same,Potency,[9],inactive
same,Potency,[6],inactive
same,Potency,[7],inactive
same,max response,HaCat,-11.7%
same,Potency,JEG-3,inactive
same,Potency,Tov-21-G,inactive
CCC(C)C1NC(=O)C2CCCN2C(=O)C(CC(C)C)OC(=O)CCNC(=O)C(C)N(C)C(=O)C(C(C)C)N(C)C1=O (centres undefined) (cyclo([ξLac(3-iPr)]PI[NMeV][NMeA][βAla]); configuration not given here),Potency,[1],inactive
same,Potency,[8],inactive
same,Potency,[2],inactive
same,Potency,[3],inactive
same,Potency,[4],inactive
same,outcome,[5],inactive
same,Potency,[9],inactive
same,Potency,[6],inactive
same,max response,HaCat,-9.99%
same,Potency,C33A,inactive
same,Potency,CASKI,inactive
same,Potency,OV90,3.98 µM (active)
CCOC(=O)c1ccc(-c2ccc(OC(=O)N(C)Cc3cccc(-c4ccncc4)c3)cc2)cc1,Potency,[1],inactive
same,Potency,[8],inactive
same,Potency,[2],inactive
same,Potency,[3],inactive
same,Potency,[4],inactive
same,outcome,[5],inactive
same,Potency,[9],inactive
same,Potency,[6],inactive
same,Potency,[7],inactive
same,max response,HaCat,-8.03%
same,Potency,CASKI,inactive
same,Potency,Es-2,inactive
same,Potency,Hek293T,inactive
same,Potency,JEG-3,inactive
same,Potency,OV90,inactive
same,Potency,PA-1,inactive
same,Potency,Tov-21-G,inactive
same,Potency,Tov112D,inactive
NNC(=O)c1nn(Cc2ccc(Cl)cc2Cl)c2ccccc12,Potency,[1],inactive
same,Potency,[8],inactive
same,Potency,[3],inactive
same,Potency,[4],inactive
same,outcome,[5],inactive
same,Potency,[9],inactive
same,Potency,[6],inactive
same,Potency,[7],inactive
same,max response,HaCat,3.64%
same,max response,NIH3T3,-5.07%
same,Potency,C33A,inactive
same,Potency,CASKI,inactive
same,Potency,Es-2,inactive
same,Potency,Hek293T,inactive
same,Potency,JEG-3,inactive
same,Potency,OV90,inactive
same,Potency,Tov112D,inactive
CC1=CC2/C=C(\C)CCC(O)C(O)/C=C/C(=O)C23C(=O)NC(CC(C)C)C3C1C (centres undefined),Potency,[1],inactive
same,Potency,[8],inactive
same,Potency,[2],inactive
same,Potency,[3],inactive
same,Potency,[4],inactive
same,outcome,[5],inactive
same,Potency,[9],inactive
same,Potency,[6],inactive
same,Potency,[7],inactive
same,Potency,NIH3T3,7.96 µM (active)
same,Potency,Es-2,10 µM (active)
same,Potency,Hek293T,7.94 µM (active)
same,Potency,PA-1,12.6 µM (active)
same,Potency,Tov-21-G,inactive
same,Potency,Tov112D,10 µM (active)
C/C(=C\c1csc(C)n1)[C@@H]1C[C@@H]2O[C@@H]2CCC[C@H](C)[C@H](O)[C@@H](C)C(=O)C(C)(C)[C@@H](O)CC(=O)O1,Potency,[1],inactive
same,Potency,[8],inactive
same,Potency,[2],inactive
same,Potency,[3],inactive
same,Potency,[4],inactive
same,outcome,[5],inactive
same,Potency,[9],inactive
same,Potency,[6],inactive
same,Potency,[7],inactive
same,Potency,JEG-3,inactive
same,Potency,OV90,inactive
C[C@]12CC[C@H](OC3OC(CO)C(O)C(O)C3OC3OC(CO)C(O)C(O)C3O)C[C@@H]1CC[C@@H]1C2CC[C@]2(C)[C@@H](C3=CC(=O)OC3)CC[C@]12O (some centres undefined),Potency,[1],inactive
same,Potency,[2],inactive
same,Potency,[3],inactive
same,Potency,[4],inactive
same,outcome,[5],inactive
same,Potency,[9],inactive
same,Potency,[6],inactive
same,Potency,[7],inactive
same,max response,HaCat,-2.72%
same,outcome,NIH3T3,inactive
same,Potency,CASKI,inactive
same,Potency,JEG-3,inactive
same,Potency,OV90,inactive
same,Potency,PA-1,inactive
same,Potency,Tov112D,7.08 µM (active)
